In the library only some 19% were active in any assay of this set; here they are far more common.
TDP1 cell noCPT = qHTS for Inhibitors of human tyrosyl-DNA phosphodiesterase 1 (TDP1): qHTS in cells in absence of CPT; DT40 Tdp1-/- hTDP1 cells, no CPT, ATP luminescence, 48 h; Potency, µM (titrated, usually from 46.2 µM), hits mostly inhibitors; AID 686978, 2013; 420,000 compounds, 15% hits; also: nearly all actives have a fitted effect of over 55% in size
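Stably hTDP1-transfected Tdp1-null chicken DT40 cells were treated with library compounds minus camptothecin and grown for at least 48 hr at 37 °C, after which cellular ATP was quantified by luminescence.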
HT1080-NT tox = kills 2HG-producing HT-1080-NT fibrosarcoma cells | HT-1080-NT fibrosarcoma viability, CellTiter-Glo ATP luminescence, 48 h | Potency, µM (doses to about 46.1 µM), hits mostly cytotoxic | 360,000 compounds, 1.6% hits;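 also: NT is the 2HG producing partner of a matched IDH1 knockdown line; nearly all actives have a fitted effect of over 55% in size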
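HT-1080-NT fibrosarcoma cells (2HG-overproducing), 750 cells/well in RPMI with 5% FBS, dosed after 2 h and incubated 48 h at 37C. CellTiter-Glo luminescence normalized to DMSO and no-cell wells; concentration-response curves fitted and classed.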
HT1080 IDH1KD tx = kills HT-1080 cells with IDH1 knockdown; HT-1080 IDH1 knockdown viability, ATP luminescence, 48 h; 360,000 compounds, 2% hits; Potency, µM (highest dose often 46.1 µM), hits mostly cytotoxic
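HT-1080-IDH1KD cells (IDH1 knocked down), 750/well in RPMI with 5% FBS, treated with compound 48 h at 37 degrees C. Viability by CellTiter-Glo luminescence, normalised to DMSO and no-cell wells; concentration-response curves classed.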
IL-1B inflam inh = inflammasome signaling inhibition, IL-1 beta readout; 360,000 compounds, 4.7% hits; activity change, % at 57.5 µM; THP-1 LPS/ATP IL-1B secretion, AlphaLISA, 16 h; active compounds read low; AID 743279; in the data active = activity change below about -50%; inconclusive = mostly about -30% to -49%
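Secreted IL-1B measured by AlphaLISA bead assay after 16 h compound exposure of THP-1 cells; compounds (final up to 57.5 uM) added 1 h before LPS (250 ng/mL) and ATP (1.25 mM) stimulation; lower signal means less secretion.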
DT40 TDP1 CPT = growth inhibition of DT40 Tdp1-/-;hTDP1 cells with camptothecin (screen for TDP1 inhibitors). chicken DT40 Tdp1-/-;hTDP1 cells + 20 nM CPT, ATP luminescence, 48 h. Potency, µM (series often up to 46.2 µM), most hits filed as inhibitors. 420,000 compounds, 12% hits. AID 686979; also: nearly all actives have a fitted effect of over 55% in size
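Chicken DT40 Tdp1-/- cells complemented with human TDP1, 400 cells/well, exposed to compounds plus 20 nM camptothecin for at least 48 h at 37 C; viability read as ATP content by CellTiter-Glo luminescence.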
Of the large screens only hits and unclear results are named; the others gave an inactive call. Unless noted, calls follow the shape of the dose curve; as a rule, active = well fitted curve in the direction sought with a large enough effect; inconclusive = small, poorly fitted or top-dose-only effect, or another doubt; inactive = no such curve, though single readings can be large; an effect the other way counts as inactive or inconclusive.

CCN(C(=O)c1cc(S(=O)(=O)N2CCCCC2)c[nH]1)c1ccc(OC)cc1	TDP1 cell noCPT 23µM, DT40 TDP1 CPT 9.2µM
COc1cc(C(C[N+](=O)[O-])c2c(N)n(C)c(=O)n(C)c2=O)ccc1O (centres undefined)	TDP1 cell noCPT 6.5µM, HT1080-NT tox inconclusive, HT1080 IDH1KD tx 21µM, DT40 TDP1 CPT 6.5µM
CCOc1cc(CNCCc2ccc(S(N)(=O)=O)cc2)cc(Cl)c1OCc1ccccc1	TDP1 cell noCPT inconclusive, HT1080-NT tox 14µM, HT1080 IDH1KD tx 18µM, IL-1B inflam inh -81, DT40 TDP1 CPT 13µM
Cc1ccc(OCC(=O)Nc2ccc(NC(=O)c3ccccc3)c(C)c2)cc1	DT40 TDP1 CPT inconclusive
Cc1ccc(-c2cc(C(=O)N3CCCc4ccccc43)c3ccccc3n2)cc1	TDP1 cell noCPT 23µM, DT40 TDP1 CPT inconclusive
Cn1nccc1C(=O)NCC1CCC2(CCN(Cc3ccc(-c4ccc(Cl)cc4)o3)CC2)O1 (centres undefined)	TDP1 cell noCPT 14.6µM, DT40 TDP1 CPT inconclusive (no result: HT1080-NT tox, HT1080 IDH1KD tx, IL-1B inflam inh)
Cc1ccc(-n2c(C)cc(/C=N/NC(=O)CN(c3ccc(C)cc3C)S(C)(=O)=O)c2C)cc1	TDP1 cell noCPT 21µM, HT1080-NT tox inconclusive, HT1080 IDH1KD tx inconclusive, IL-1B inflam inh inconclusive, DT40 TDP1 CPT inconclusive
COc1ccc(-n2ccc(-c3sc(NCc4cc(OC)c5c(c4)OCO5)nc3C)n2)cc1	TDP1 cell noCPT inconclusive (no result: HT1080-NT tox, HT1080 IDH1KD tx, IL-1B inflam inh)
CS(=O)(=O)N(Cc1nc(-c2ccc(F)cc2)no1)c1ccccc1Cl	TDP1 cell noCPT inconclusive, IL-1B inflam inh inconclusive, DT40 TDP1 CPT 18µM
CCOC(=O)[C@]12CCC=C1N(Cc1ccc3c(c1)OCO3)C(=O)[C@H](CC(=O)NCCc1ccccc1OC)C2	TDP1 cell noCPT inconclusive, DT40 TDP1 CPT inconclusive
Cc1oc2cc3oc(=O)c(CC(=O)NCc4ccccc4)c(C)c3cc2c1C	TDP1 cell noCPT 8.2µM, DT40 TDP1 CPT 6.51µM (no result: HT1080-NT tox, HT1080 IDH1KD tx, IL-1B inflam inh)
O=S(=O)(NCC(c1cccnc1)N1CCN(Cc2ccccc2)CC1)c1cc(F)ccc1F (centres undefined)	DT40 TDP1 CPT inconclusive
CCOCCCN(Cc1ccco1)C(=O)c1cc2c(s1)-c1c(C)cccc1OC2	TDP1 cell noCPT 23µM, DT40 TDP1 CPT inconclusive (no result: HT1080-NT tox, HT1080 IDH1KD tx, IL-1B inflam inh)
CC1(C(=O)NS(=O)(=O)c2ccc(Cl)cc2)CCN1C(=O)CCC1CCCC1 (centres undefined)	none
Cc1oc(-c2ccc(Cl)cc2)nc1CS(=O)CC(=O)NCCCN1CC(C)CC(C)C1 (centres undefined)	TDP1 cell noCPT inconclusive, HT1080-NT tox 16.4µM, HT1080 IDH1KD tx inconclusive, IL-1B inflam inh -70.1, DT40 TDP1 CPT inconclusive
CCOc1ccc(-n2ccnc2SCC(=O)Nc2nc3ccc(C)cc3s2)cc1	none (no result: HT1080-NT tox, HT1080 IDH1KD tx, IL-1B inflam inh)
CCc1ccn2cc(-c3ccc4c(c3)OCO4)nc2c1	TDP1 cell noCPT inconclusive, HT1080-NT tox 12µM, HT1080 IDH1KD tx 13µM
Cc1ccc(C(C)C)c(OCC(=O)N2CCC(c3nc4ccccc4o3)CC2)c1	TDP1 cell noCPT 14.6µM, DT40 TDP1 CPT inconclusive (no result: HT1080-NT tox, HT1080 IDH1KD tx, IL-1B inflam inh)
Cc1nc(Cl)c(C(=O)NC(=O)NCc2ccccc2)c(C)c1Cl	none
CN(C)c1ccc(CN(CC2CCCO2)C(=O)c2cc3ccccc3o2)cc1 (centres undefined)	TDP1 cell noCPT inconclusive, DT40 TDP1 CPT 18µM
CCOc1ccc(CC(=O)N/N=C/c2cccnc2)cc1OCC	none
CNC(=S)N/N=C/c1cc(C)n(-c2ccc(Cl)c(Cl)c2)c1C	TDP1 cell noCPT inconclusive, DT40 TDP1 CPT 23µM
N#Cc1ccc(-c2nc3ccc(Cl)cn3c2Cc2cccc(Cl)c2)cc1	TDP1 cell noCPT 21µM, DT40 TDP1 CPT inconclusive
CCCn1cnnc1CNC(=O)C1CCC(=O)N(CCCc2ccccc2)C1 (centres undefined)	none
N#Cc1ccc(/C=C2/C=Cc3ccccc32)cc1	DT40 TDP1 CPT inconclusive (no result: HT1080-NT tox, HT1080 IDH1KD tx, IL-1B inflam inh)
COc1ccc(-c2csc3ncnc(NCCO)c23)cc1	TDP1 cell noCPT inconclusive, IL-1B inflam inh -81.5, DT40 TDP1 CPT inconclusive
CCC(C)[C@H]1CN=C(N)N1CC1CCCCC1 (some centres undefined)	TDP1 cell noCPT 2.3µM, DT40 TDP1 CPT 2.6µM

Screening results as filed in PubChem BioAssay.
